# Test results reported in the supplement of paper PMC4466140.
# B1: unnamed (peptide)
# chain: NQARKPFLLPATELS
# B2: unnamed (peptide)
# chain: DGNEEKPLLPTRPNK
# Columns and labels:
# Assay in all cases: SPOT peptide array binding signal intensity (averaged, normalized) (arbitrary units (background-subtracted, floor 0; scale differs between SH3 domains)); higher = stronger binding of the SH3 domain to the peptide
# CaNbp2 = biological target: CaNbp2
# Method in brief: (§1)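 Four yeast species supplied the SH3 domains, which were expressed as GST fusions in E. coli BL21(DE3) and purified on glutathione Sepharose. Incubation with cellulose membranes carrying synthetic 15-mer peptides, cysteines exchanged for serines, ran overnight at 4°C at 10 μg/ml in TBS-based blocking buffer. Binding signal is reported as normalized, background-subtracted spot intensity averaged over replicates, in arbitrary units not shared between domains.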
# CaRvs167 = biological target: CaRvs167
# Method in brief: as §1
# CaRvs167-3 = biological target: CaRvs167-3
# Method in brief: as §1
# CaSho1 = biological target: CaSho1
# Method in brief: as §1
# CaSla1-D1-D2 = biological target: CaSla1-D1-D2
# Method in brief: as §1
# CaSla1-D3 = biological target: CaSla1-D3
# Method in brief: as §1
# ScAbp1 = biological target: ScAbp1
# Method in brief: as §1
# ScBbc1 = biological target: ScBbc1
# Method in brief: as §1
# ScBem1-D1 = biological target: ScBem1-D1
# Method in brief: as §1
# ScBzz1-D1 = biological target: ScBzz1-D1
# Method in brief: as §1
# ScBzz1-D2 = biological target: ScBzz1-D2
# Method in brief: as §1
# ScCyk3 = biological target: ScCyk3
# Method in brief: as §1
# ScFus1 = biological target: ScFus1
# Method in brief: as §1
# ScHof1 = biological target: ScHof1
# Method in brief: as §1
# ScHse1 = biological target: ScHse1
# Method in brief: as §1
# ScLsb1 = biological target: ScLsb1
# Method in brief: as §1
# ScLsb2 = biological target: ScLsb2
# Method in brief: as §1
# ScLsb3 = biological target: ScLsb3
# Method in brief: as §1
# ScLsb4 = biological target: ScLsb4
# Method in brief: as §1
# ScMyo3 = biological target: ScMyo3
# Method in brief: as §1
# ScMyo5 = biological target: ScMyo5
# Method in brief: as §1
# ScNbp2 = biological target: ScNbp2
# Method in brief: as §1
# ScPex13 = biological target: ScPex13
# Method in brief: as §1
# ScRvs167 = biological target: ScRvs167
# Method in brief: as §1
# ScSho1 = biological target: ScSho1
# Method in brief: as §1
# ScSla1-D1-D2 = biological target: ScSla1-D1-D2
# Method in brief: as §1
# ScSla1-D3 = biological target: ScSla1-D3
# Method in brief: as §1
# SpAbp1-D1 = biological target: SpAbp1-D1
# Method in brief: as §1
# SpBbc1 = biological target: SpBbc1
# Method in brief: as §1
# SpBzz1-D1 = biological target: SpBzz1-D1
# Method in brief: as §1
# SpBzz1-D2 = biological target: SpBzz1-D2
# Method in brief: as §1
# SpCyk3 = biological target: SpCyk3
# Method in brief: as §1
# SpHof1 = biological target: SpHof1
# Method in brief: as §1
# SpHof1-2 = biological target: SpHof1-2
# Method in brief: as §1
# SpHof1-3 = biological target: SpHof1-3
# Method in brief: as §1
# SpHse1 = biological target: SpHse1
# Method in brief: as §1
# SpLsb1 = biological target: SpLsb1
# Method in brief: as §1
# SpLsb4 = biological target: SpLsb4
# Method in brief: as §1
# SpMyo1 = biological target: SpMyo1
# Method in brief: as §1
# SpNbp2 = biological target: SpNbp2
# Method in brief: as §1
# SpPex13 = biological target: SpPex13
# Method in brief: as §1
# SpRvs167 = biological target: SpRvs167
# Method in brief: as §1
# SpSla1-D1-D2 = biological target: SpSla1-D1-D2
# Method in brief: as §1
# SpSla1-D3 = biological target: SpSla1-D3
# Method in brief: as §1
# AgAbp1 = biological target: AgAbp1
# Method in brief: as §1
# AgBbc1 = biological target: AgBbc1
# Method in brief: as §1
# AgBem1-D1 = biological target: AgBem1-D1
# Method in brief: as §1
# AgBzz1-D1 = biological target: AgBzz1-D1
# Method in brief: as §1
# AgBzz1-D2 = biological target: AgBzz1-D2
# Method in brief: as §1
# AgCyk3 = biological target: AgCyk3
# Method in brief: as §1
# AgFus1 = biological target: AgFus1
# Method in brief: as §1
# AgHof1 = biological target: AgHof1
# Method in brief: as §1
# AgHse1 = biological target: AgHse1
# Method in brief: as §1
# AgLsb1 = biological target: AgLsb1
# Method in brief: as §1
# AgLsb4 = biological target: AgLsb4
# Method in brief: as §1
# AgMyo5 = biological target: AgMyo5
# Method in brief: as §1
# AgNbp2 = biological target: AgNbp2
# Method in brief: as §1
# AgRvs167 = biological target: AgRvs167
# Method in brief: as §1
# AgSho1 = biological target: AgSho1
# Method in brief: as §1
# AgSla1-D1-D2 = biological target: AgSla1-D1-D2
# Method in brief: as §1
# AgSla1-D3 = biological target: AgSla1-D3
# Method in brief: as §1
# CaAbp1-D1 = biological target: CaAbp1-D1
# Method in brief: as §1
# CaAbp1-D2 = biological target: CaAbp1-D2
# Method in brief: as §1
# CaBbc1 = biological target: CaBbc1
# Method in brief: as §1
# CaBem1-D1 = biological target: CaBem1-D1
# Method in brief: as §1
# CaBzz1-D1 = biological target: CaBzz1-D1
# Method in brief: as §1
# CaBzz1-D2 = biological target: CaBzz1-D2
# Method in brief: as §1
# CaCyk3 = biological target: CaCyk3
# Method in brief: as §1
# CaFus1 = biological target: CaFus1
# Method in brief: as §1
# CaHof1 = biological target: CaHof1
# Method in brief: as §1
# CaHse1 = biological target: CaHse1
# Method in brief: as §1
# CaLsb1 = biological target: CaLsb1
# Method in brief: as §1
# CaLsb4 = biological target: CaLsb4
# Method in brief: as §1
# CaMyo5 = biological target: CaMyo5
# Method in brief: as §1
binder,measurement,setting,value
B1,SPOT peptide array binding signal intensity,CaNbp2,100
same,SPOT peptide array binding signal intensity,CaRvs167,0.333
same,SPOT peptide array binding signal intensity,CaRvs167-3,4.5
same,SPOT peptide array binding signal intensity,CaSho1,28.5
same,SPOT peptide array binding signal intensity,CaSla1-D1-D2,≤ 0
same,SPOT peptide array binding signal intensity,CaSla1-D3,≤ 0
same,SPOT peptide array binding signal intensity,ScAbp1,59.5
same,SPOT peptide array binding signal intensity,ScBbc1,3.75
same,SPOT peptide array binding signal intensity,ScBem1-D1,3.5
same,SPOT peptide array binding signal intensity,ScBzz1-D1,13
same,SPOT peptide array binding signal intensity,ScBzz1-D2,6.5
same,SPOT peptide array binding signal intensity,ScCyk3,8
same,SPOT peptide array binding signal intensity,ScFus1,15
same,SPOT peptide array binding signal intensity,ScHof1,0.5
same,SPOT peptide array binding signal intensity,ScHse1,1630
same,SPOT peptide array binding signal intensity,ScLsb1,23.5
same,SPOT peptide array binding signal intensity,ScLsb2,≤ 0
same,SPOT peptide array binding signal intensity,ScLsb3,≤ 0
same,SPOT peptide array binding signal intensity,ScLsb4,≤ 0
same,SPOT peptide array binding signal intensity,ScMyo3,≤ 0
same,SPOT peptide array binding signal intensity,ScMyo5,≤ 0
same,SPOT peptide array binding signal intensity,ScNbp2,≤ 0
same,SPOT peptide array binding signal intensity,ScPex13,≤ 0
same,SPOT peptide array binding signal intensity,ScRvs167,4.67
same,SPOT peptide array binding signal intensity,ScSho1,105
same,SPOT peptide array binding signal intensity,ScSla1-D1-D2,≤ 0
same,SPOT peptide array binding signal intensity,ScSla1-D3,8
same,SPOT peptide array binding signal intensity,SpAbp1-D1,34
same,SPOT peptide array binding signal intensity,SpBbc1,≤ 0
same,SPOT peptide array binding signal intensity,SpBzz1-D1,≤ 0
same,SPOT peptide array binding signal intensity,SpBzz1-D2,≤ 0
same,SPOT peptide array binding signal intensity,SpCyk3,1
same,SPOT peptide array binding signal intensity,SpHof1,24.5
same,SPOT peptide array binding signal intensity,SpHof1-2,0.5
same,SPOT peptide array binding signal intensity,SpHof1-3,870
same,SPOT peptide array binding signal intensity,SpHse1,770
same,SPOT peptide array binding signal intensity,SpLsb1,11
same,SPOT peptide array binding signal intensity,SpLsb4,≤ 0
same,SPOT peptide array binding signal intensity,SpMyo1,≤ 0
same,SPOT peptide array binding signal intensity,SpNbp2,7
same,SPOT peptide array binding signal intensity,SpPex13,≤ 0
same,SPOT peptide array binding signal intensity,SpRvs167,≤ 0
same,SPOT peptide array binding signal intensity,SpSla1-D1-D2,≤ 0
same,SPOT peptide array binding signal intensity,SpSla1-D3,≤ 0
B2,SPOT peptide array binding signal intensity,AgAbp1,≤ 0
same,SPOT peptide array binding signal intensity,AgBbc1,977
same,SPOT peptide array binding signal intensity,AgBem1-D1,≤ 0
same,SPOT peptide array binding signal intensity,AgBzz1-D1,9.5
same,SPOT peptide array binding signal intensity,AgBzz1-D2,17.5
same,SPOT peptide array binding signal intensity,AgCyk3,≤ 0
same,SPOT peptide array binding signal intensity,AgFus1,≤ 0
same,SPOT peptide array binding signal intensity,AgHof1,23.8
same,SPOT peptide array binding signal intensity,AgHse1,≤ 0
same,SPOT peptide array binding signal intensity,AgLsb1,47.2
same,SPOT peptide array binding signal intensity,AgLsb4,1730
same,SPOT peptide array binding signal intensity,AgMyo5,0.25
same,SPOT peptide array binding signal intensity,AgNbp2,≤ 0
same,SPOT peptide array binding signal intensity,AgRvs167,43.8
same,SPOT peptide array binding signal intensity,AgSho1,≤ 0
same,SPOT peptide array binding signal intensity,AgSla1-D1-D2,≤ 0
same,SPOT peptide array binding signal intensity,AgSla1-D3,≤ 0
same,SPOT peptide array binding signal intensity,CaAbp1-D1,≤ 0
same,SPOT peptide array binding signal intensity,CaAbp1-D2,≤ 0
same,SPOT peptide array binding signal intensity,CaBbc1,844
same,SPOT peptide array binding signal intensity,CaBem1-D1,≤ 0
same,SPOT peptide array binding signal intensity,CaBzz1-D1,18
same,SPOT peptide array binding signal intensity,CaBzz1-D2,1.75
same,SPOT peptide array binding signal intensity,CaCyk3,7
same,SPOT peptide array binding signal intensity,CaFus1,≤ 0
same,SPOT peptide array binding signal intensity,CaHof1,0.5
same,SPOT peptide array binding signal intensity,CaHse1,6.38
same,SPOT peptide array binding signal intensity,CaLsb1,≤ 0
same,SPOT peptide array binding signal intensity,CaLsb4,3160
same,SPOT peptide array binding signal intensity,CaMyo5,≤ 0
same,SPOT peptide array binding signal intensity,CaNbp2,4.5
same,SPOT peptide array binding signal intensity,CaRvs167,382
same,SPOT peptide array binding signal intensity,CaRvs167-3,22
same,SPOT peptide array binding signal intensity,CaSho1,1.5
same,SPOT peptide array binding signal intensity,CaSla1-D1-D2,≤ 0
same,SPOT peptide array binding signal intensity,CaSla1-D3,≤ 0
same,SPOT peptide array binding signal intensity,ScAbp1,≤ 0
same,SPOT peptide array binding signal intensity,ScBbc1,306
same,SPOT peptide array binding signal intensity,ScBem1-D1,6.5
same,SPOT peptide array binding signal intensity,ScBzz1-D1,34.2
same,SPOT peptide array binding signal intensity,ScBzz1-D2,≤ 0
same,SPOT peptide array binding signal intensity,ScCyk3,≤ 0
same,SPOT peptide array binding signal intensity,ScFus1,≤ 0
same,SPOT peptide array binding signal intensity,ScHof1,41.6
same,SPOT peptide array binding signal intensity,ScHse1,15
same,SPOT peptide array binding signal intensity,ScLsb1,209
same,SPOT peptide array binding signal intensity,ScLsb2,10
same,SPOT peptide array binding signal intensity,ScLsb3,7260
same,SPOT peptide array binding signal intensity,ScLsb4,4200
same,SPOT peptide array binding signal intensity,ScMyo3,0.5
same,SPOT peptide array binding signal intensity,ScMyo5,8.12
same,SPOT peptide array binding signal intensity,ScNbp2,≤ 0
same,SPOT peptide array binding signal intensity,ScPex13,855
same,SPOT peptide array binding signal intensity,ScRvs167,871
same,SPOT peptide array binding signal intensity,ScSho1,≤ 0
same,SPOT peptide array binding signal intensity,ScSla1-D1-D2,≤ 0
same,SPOT peptide array binding signal intensity,ScSla1-D3,≤ 0
same,SPOT peptide array binding signal intensity,SpAbp1-D1,≤ 0
same,SPOT peptide array binding signal intensity,SpBbc1,0.5
same,SPOT peptide array binding signal intensity,SpBzz1-D1,≤ 0
same,SPOT peptide array binding signal intensity,SpBzz1-D2,≤ 0
same,SPOT peptide array binding signal intensity,SpCyk3,≤ 0
same,SPOT peptide array binding signal intensity,SpHof1,0.25
same,SPOT peptide array binding signal intensity,SpHof1-2,0.875
same,SPOT peptide array binding signal intensity,SpHof1-3,1.88
same,SPOT peptide array binding signal intensity,SpHse1,≤ 0
same,SPOT peptide array binding signal intensity,SpLsb1,1100
same,SPOT peptide array binding signal intensity,SpLsb4,3290
same,SPOT peptide array binding signal intensity,SpMyo1,≤ 0
same,SPOT peptide array binding signal intensity,SpNbp2,≤ 0
same,SPOT peptide array binding signal intensity,SpPex13,≤ 0
same,SPOT peptide array binding signal intensity,SpRvs167,467
same,SPOT peptide array binding signal intensity,SpSla1-D1-D2,≤ 0
same,SPOT peptide array binding signal intensity,SpSla1-D3,≤ 0
